HPGD block = inhibitors of human 15-hydroxyprostaglandin dehydrogenase (HPGD); purified HPGD, NADH fluorescence kinetic, PGE2 substrate; actives 4.3% (n = 150,000); Potency, µM, inactives show at the highest dose activity change, negative = inhibition, usual class: inhibitors; note: % is set by controls: 0 for no effect and ±100 for the full control effect
Target sequence (P15428 whole entry, looked up): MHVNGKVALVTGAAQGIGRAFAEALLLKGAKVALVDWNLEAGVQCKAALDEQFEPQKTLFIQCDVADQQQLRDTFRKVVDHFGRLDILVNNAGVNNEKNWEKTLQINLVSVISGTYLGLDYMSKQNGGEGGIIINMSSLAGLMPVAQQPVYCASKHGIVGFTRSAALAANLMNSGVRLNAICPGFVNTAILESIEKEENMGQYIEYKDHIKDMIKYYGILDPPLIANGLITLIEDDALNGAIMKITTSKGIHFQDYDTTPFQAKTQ
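NADH formation kinetics: reaction with 30 uM PGE2 and 1 mM NAD+ (final), 20 nM enzyme, Tris-HCl pH 8 with Tween 20, after 15 min compound preincubation at room temperature. Fluorescence change, last versus first of five reads.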
Lamin A splicing = modulators of lamin A splicing; HeLa LMNA splicing GFP/RFP minigene ratio, 48 h; Potency, µM (doses to about 46.1 µM), without a hit: at the highest dose ratio change, negative = inhibition, hits mostly inhibitors; AID 1487; actives 0.01% (n = 200,000); active = well fitted inhibition curve with a large enough effect in the signal ratio, with a control signal flat, not every such curve was filed as active; inconclusive = small, poorly fitted or top-dose-only effect, or effect the other way, or a change in a side signal; the % refers to the signal ratio; note: % is set by controls: 0 for no effect and ±100 for the full control effect
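S3 HeLa cells stably expressing lamin A-EGFP splicing minigene plus DsRed2, 600 cells/well, 48 h compound exposure at 37C. Laser-scanning cytometry; analysed as GFP (500-530 nm)/RFP (575-640 nm) total intensity ratio; 0.5% DMSO vehicle.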
ALDH1A1 inh = inhibitors of human aldehyde dehydrogenase 1A1. P00352. Purified ALDH1A1, NADH fluorescence, propionaldehyde substrate. Potency, µM (doses to about 75.3 µM), without a hit: top-dose activity, negative = inhibition, usual class: inhibitors. actives 7.3% (n = 220,000). AID 1030;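 note: plate controls were no enzyme wells and a reference inhibitor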
Target sequence (P00352 whole entry, looked up): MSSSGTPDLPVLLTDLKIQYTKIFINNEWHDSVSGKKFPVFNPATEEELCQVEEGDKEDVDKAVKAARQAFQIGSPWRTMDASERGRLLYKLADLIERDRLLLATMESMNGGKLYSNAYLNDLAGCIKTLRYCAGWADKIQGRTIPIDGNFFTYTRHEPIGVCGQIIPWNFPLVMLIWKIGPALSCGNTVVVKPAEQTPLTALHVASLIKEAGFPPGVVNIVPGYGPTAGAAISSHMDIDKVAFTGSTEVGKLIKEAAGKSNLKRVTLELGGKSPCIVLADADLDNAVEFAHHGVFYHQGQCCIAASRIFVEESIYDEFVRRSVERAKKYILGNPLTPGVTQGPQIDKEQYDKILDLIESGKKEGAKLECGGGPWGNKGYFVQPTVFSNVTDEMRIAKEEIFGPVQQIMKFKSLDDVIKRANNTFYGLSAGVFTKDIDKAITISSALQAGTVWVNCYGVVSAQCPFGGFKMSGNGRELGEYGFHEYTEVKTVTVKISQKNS
KDM4E inh = inhibitors of human JMJD2E histone demethylase; B2RXH2; JMJD2E catalytic domain, FDH-coupled NADH fluorescence (FDH is formaldehyde dehydrogenase); Potency, µM (top dose mostly 57.1 µM), for the others: top-dose activity change, negative = inhibition, actives largely listed as inhibitors; actives 1.6% (n = 230,000);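 note: 0% = wells with enzyme and -100% = buffer wells without enzyme; nearly all actives have a fitted effect of over 50% in size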
HttQ103 aggreg = mutant huntingtin aggregation inhibition | PC12 HttQ103-GFP aggregates, Acumen cytometry, 40 h | Potency, µM (highest dose often 46.1 µM), without a hit: at the top dose activity change, negative = inhibition, most hits filed as inhibitors | actives 1.1% (n = 220,000); active = well fitted curve in the direction sought with a large enough effect; inconclusive = small, poorly fitted or top-dose-only effect, or another doubt; inactive = no such curve, though single readings can be large; an effect the other way counts as inactive or inconclusive; note: % is set by controls: 0 for no effect and ±100 for the full control effect; nearly all actives have a fitted effect of over 60% in size
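PC12/HTTQ103-GFP, ecdysone-inducible; teb 100 nM; cpd qHTS titration; GFP aggregates read on laser cytometer, Ex 488/Em 500-530 nm.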
HTT cytoprotect = Huntington cell model cytoprotection by ATP luminescence. actives 0.14% (n = 230,000). PC12 HTT-Q103 induced, cytoprotection, ATP luminescence, 40 h. Potency, µM (top dose mostly 56.4 µM), for inactives: cytoprotection (ATP increase), usual class: activators. AID 1471; active = well fitted curve in the direction sought with a large enough effect; inconclusive = small, poorly fitted or top-dose-only effect, or another doubt; inactive = no such curve, though single readings can be large; an effect the other way counts as inactive or inconclusive; note: % of control where 0% means no effect; nearly all actives have a fitted effect of over 45% in size
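ATP quantification (ATPlite) reports survival of PC12 cells in which tebufenozide, 100 nM final, switches on Htt exon 1 with 103 glutamines linked to GFP; compounds are titrated.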
The depositor's hits bear a star; [ ] = dose if it differs, or a comment. In the library only some 9.2% were active in any assay of this set; here they are far more common. Unless noted, calls come from the whole dose curve; as a rule, active = well fitted inhibition curve with a large enough effect (not every such curve was filed as active); inconclusive = small, poorly fitted or top-dose-only effect, or another doubt; inactive = no such curve, though single readings can be large or run the other way. Potency is the fitted concentration of half-maximal effect.

What do the screens show for `O=C1NC(=S)S/C1=C\c1coc2ccccc2c1=O`?
ALDH1A1 inh: 8.9µM*; KDM4E inh: -20%; HttQ103 aggreg: 22%

Results for COc1ccccc1-c1nc(C(N)=O)c2[nH]c(=O)n(-c3cccc(C)c3)c2n1 ?
HPGD block: inconclusive; Lamin A splicing: 9%; ALDH1A1 inh: inconclusive; KDM4E inh: inconclusive; HttQ103 aggreg: 9%; HTT cytoprotect: 14%

How did COc1cc([N+](=O)[O-])ccc1NC(=O)C[n+]1ccccc1 do in these assays?
HPGD block: -4%; Lamin A splicing: 1%; ALDH1A1 inh: 14µM*; KDM4E inh: 4%; HttQ103 aggreg: 15%; HTT cytoprotect: 31%[1.9 µM]

What do the screens show for `COCCn1c(=O)c(C)nc2cnc(OC)nc21`?
Lamin A splicing: -1%; ALDH1A1 inh: inconclusive; HTT cytoprotect: 5%

How did Cc1ccc(S(=O)(=O)NCC2CCC(C(=O)NCc3cccs3)CC2)cc1 (configuration not stated) do in these assays?
ALDH1A1 inh: 0.79µM*; KDM4E inh: 5%; HttQ103 aggreg: -10%; HTT cytoprotect: -11%

How did Cn1c(-c2ccc3c(c2)OCO3)cnc1NCc1cccc(O)c1 do in these assays?
Lamin A splicing: 6%[46 µM]; ALDH1A1 inh: 13µM*; KDM4E inh: inconclusive; HttQ103 aggreg: 12%[9.22 µM]; HTT cytoprotect: 35%[10 µM]

Results for COc1ccc(CNC(=O)C(OC(=O)c2ccco2)c2ccc(OC)cc2)cc1 (configuration not stated) ?
HPGD block: -16%; Lamin A splicing: -10%; ALDH1A1 inh: 6.3µM*; KDM4E inh: 8%; HttQ103 aggreg: -11%; HTT cytoprotect: -2%[1.9 µM]

Results for COc1cc([N+](=O)[O-])ccc1NC(=S)NCc1ccccn1 ?
HPGD block: -21%; Lamin A splicing: 2%; ALDH1A1 inh: 18µM*; KDM4E inh: 3%; HttQ103 aggreg: -8%; HTT cytoprotect: 14%[10 µM]

Results for CCCCNC(=O)C(c1ccc(OCC(=O)OC)c(C(=O)OC)c1)N(Cc1ccccc1)C(=O)CCCCCN1C(=O)NC(c2ccc(-c3ccccc3)cc2)C(C(=O)OCc2ccccc2)=C1C (configuration not stated) ?
HPGD block: -9%; ALDH1A1 inh: 2%; KDM4E inh: -2%; HTT cytoprotect: -1%

What do the screens show for `COc1ccc(C(C)=O)cc1COC(=O)c1ccc(N)c([N+](=O)[O-])c1`?
Lamin A splicing: -9%[46 µM]; ALDH1A1 inh: 10µM*; KDM4E inh: -3%; HttQ103 aggreg: 0%; HTT cytoprotect: -22%

What do the screens show for `Cc1c(C(=S)NC(=O)C2CC2)c(=O)n(-c2ccccc2)n1C`?
Lamin A splicing: 11%[46 µM]; ALDH1A1 inh: 18µM*; KDM4E inh: 2%; HttQ103 aggreg: -7%; HTT cytoprotect: -44%

Results for COC(=O)C/C=C\[C@@H](C)[C@@H](/C=N\O[C@@H](C)CN1CCCCc2nc(C)c(C)cc21)NS(=O)(=O)c1ccc(C)cc1 ?
ALDH1A1 inh: 13%[13.5 µM]; HTT cytoprotect: -14%[10 µM]

Results for CCOc1ccc2nc(NS(C)(=O)=O)sc2c1 ?
HPGD block: 28µM*; Lamin A splicing: 3%; ALDH1A1 inh: inconclusive; KDM4E inh: 3%; HttQ103 aggreg: -3%; HTT cytoprotect: -13%

What do the screens show for `Cc1cccc(C(=O)Nc2scc(CC(C)C)c2C(=O)O)c1`?
HPGD block: 16µM*; Lamin A splicing: inconclusive; ALDH1A1 inh: inconclusive; KDM4E inh: 10%; HttQ103 aggreg: -3%; HTT cytoprotect: 42%[10 µM]

Results for CCOC(=O)N1CCN(S(=O)(=O)c2ccc(OCC)c(C)c2)CC1 ?
HPGD block: -9%; Lamin A splicing: inconclusive; ALDH1A1 inh: 16µM*; KDM4E inh: 0%; HttQ103 aggreg: inconclusive; HTT cytoprotect: 24%[10 µM]

How did Cc1ccc(N/C(N)=N/c2nc(C)cc(N3CCCCC3)n2)c(C)c1 do in these assays?
ALDH1A1 inh: -1%; KDM4E inh: 9%; HttQ103 aggreg: 13µM*; HTT cytoprotect: -44%

Results for Cn1cccc1C(=O)N1CCC2(CCN(Cc3ccc(C#N)cc3)CC2)CC1 ?
HPGD block: -15%; ALDH1A1 inh: -4%; HTT cytoprotect: -1%

What do the screens show for `CCCN(CCC)C(=O)CSc1nnc2cc(C)c3cc(C)cc(C)c3n12`?
Lamin A splicing: 5%[46 µM]

How did COc1ccc(/C=N/NC(=S)Nc2cccc(C(=O)O)c2)cc1OC do in these assays?
HPGD block: -29%; Lamin A splicing: -7%; ALDH1A1 inh: -1%; KDM4E inh: -29%; HttQ103 aggreg: 5%; HTT cytoprotect: 0%[10 µM]

What do the screens show for `NC(=S)c1ncc(C(F)(F)F)cc1Cl`?
ALDH1A1 inh: 28µM*; KDM4E inh: -6%; HttQ103 aggreg: 12%[9.22 µM]; HTT cytoprotect: -2%[10 µM]

Results for CSc1ccccc1NC(=O)COc1ccc(Cl)cc1 ?
HPGD block: 28µM*; Lamin A splicing: inconclusive; ALDH1A1 inh: -13%; KDM4E inh: -10%; HttQ103 aggreg: -18%; HTT cytoprotect: 16%[10 µM]

Results for CC1CCCC(C)N1C(=O)CSc1nnnn1Cc1ccccc1 (configuration not stated) ?
HPGD block: -5%; Lamin A splicing: 6%; ALDH1A1 inh: -10%; KDM4E inh: 3%; HttQ103 aggreg: 7%; HTT cytoprotect: -4%

How did Cc1cc2nc(SCCOC(=O)Nc3ccc(Cl)cc3)nc(C)c2cc1C do in these assays?
HPGD block: 14µM*; Lamin A splicing: 6%; ALDH1A1 inh: 3%; KDM4E inh: 2%; HttQ103 aggreg: -13%; HTT cytoprotect: -5%

What do the screens show for `CCOC(=O)c1c(NC(=O)C2C3C=CC(C3)C2C(=O)O)sc2c1CC(C)CC2` (configuration not stated)?
Lamin A splicing: -15%[46 µM]; ALDH1A1 inh: -2%; KDM4E inh: inconclusive; HttQ103 aggreg: 9%[9.22 µM]; HTT cytoprotect: -24%

What do the screens show for `Cn1c(SCC(=O)Nc2ccc3nc(SCC(=O)N4CCCC4)sc3c2)nnc1-c1ccc(N)cc1`?
HPGD block: 8.9µM*; Lamin A splicing: 17%; ALDH1A1 inh: 13µM*; KDM4E inh: 2%; HttQ103 aggreg: -4%; HTT cytoprotect: -10%

How did Cc1ccc(SCC(=O)N2CCCC2)cc1 do in these assays?
HPGD block: -24%; Lamin A splicing: -5%; ALDH1A1 inh: -6%; KDM4E inh: 5%; HttQ103 aggreg: -4%; HTT cytoprotect: -6%[10 µM]

Screening results (PubChem BioAssay)
